The whole screen tested about 330,000 compounds, of which about 1,900 (0.58%) were called active. Inconclusive results (about 4%) are left out. No stated cut-off is given here; in the data, inconclusive means inhibition above about 70% without an active follow-up result; inactive means below that. The list is a sample of the results. Potency and affinity values are given separately.

The results in this text go back to PubChem BioAssay AID449762 (Southern Research Specialized Biocontainment Screening …, 2010).

This experiment is described as follows: M. tuberculosis growth inhibition, HTS (AID 449762).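 Further: bacterial growth assessed after seven days of incubation.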 As to conditions: M. tuberculosis H37Rv growth inhibition, 7H9 media; at 25 µM; active compounds read high.
What is called inhibition is the change of the read-out against control, counted positive when it falls. For `Cn1c(CCNC(=O)c2cccs2)nnc1SCC(=O)Nc1nc(-c2ccccc2)cs1`, the inhibition is -0.83% (inactive).

Consider `Cc1cc(C)n2nc(C(=O)OCC(=O)Nc3ccc(C)c(F)c3)nc2n1`, for which the inhibition was -2.78% (inactive).

With `Cc1ccc(N/C=C/C(=O)c2sc(-c3ccccc3)nc2C)cc1`, the inhibition was 11.4% (inactive).

For the compound `Cc1nc(-c2ccccc2)sc1C(=O)/C=C/c1ccc(Cl)cc1`, the inhibition is 36.1% (inactive).

Consider `COc1ccc(NC(=O)c2sc(-c3ccccc3)nc2C)c(OC)c1`, for which the inhibition is 3.27% (inactive).

As for `COc1ccc(/C=C/C(=O)c2sc(-c3ccccc3)nc2C)cc1`, the inhibition was -17.3% (inactive).

In the case of `Cc1ccc(S(=O)(=O)CCC(=O)NCc2ccco2)cc1`, the inhibition was -10.5% (inactive).

With `O=C(Nc1ccc(N2CCOCC2)c(Cl)c1)c1ccc(-n2cnnc2)cc1Cl`, the inhibition is 2.83% (inactive).

Take `COc1ccc(-n2c(CNCCc3ccc(C)cc3)nc3ccccc3c2=O)cc1`: the inhibition was 14.6% (inactive).

In the case of `COc1ccc(CN2CCN(S(=O)(=O)c3ccc(F)cc3)CC2)c(OC)c1OC`, the inhibition was 9.52% (inactive).

In the case of `COc1ccc(CN2CCN(c3ccc(F)cc3)CC2)c(OC)c1OC`, the inhibition is 0.31% (inactive).

As to `Cc1ccc(S(=O)(=O)N2CCOCC2)cc1NC(=O)C(c1ccc(Cl)cc1)C(C)C` (stereo not given), the inhibition was -2.19% (inactive).

As to `CCOC(=O)[C@H]1[C@H]2COc3ccc(OC)cc3[C@@H]2N2C(=O)c3ccccc3NC(=O)[C@@]12C`, the inhibition was 3.81% (inactive).

In the case of `CC(NC(=O)c1cc(COc2ccc3ncccc3c2)on1)c1ccc(F)cc1` (stereo not given), the inhibition was 6.82% (inactive).

Take `Cc1cc(C)n(CCNC(=O)c2cc(COc3ccc4ncccc4c3)on2)n1`: the inhibition is 4.76% (inactive).

With `Cc1ccc(/C=N/NC(=O)Cc2ccc(Cl)cc2)c(O)c1`, the inhibition is -1.94% (inactive).

`O=C(COc1ccccc1F)Nc1ccc(S(=O)(=O)Nc2nccs2)cc1`: the inhibition was 3.76% (inactive).

For the compound `O=C(C1=C[C@@H](c2ccc(C(F)(F)F)cc2)C[C@@H](OCc2ccc(CO)cc2)O1)N1CCN(Cc2ccccc2)CC1`, the inhibition was 5.34% (inactive).

As to `O=C(Nc1cc(C(F)(F)F)ccc1-n1cncn1)c1ccc(Br)cc1`, the inhibition is -2.45% (inactive).

With `Cc1ccc(C(=O)Nc2cc(C(F)(F)F)ccc2-n2cncn2)o1`, the inhibition was -8.09% (inactive).

Take `Cc1c(C(=O)O)oc2ccc(S(=O)(=O)NCCC3=CCCCC3)cc12`: the inhibition was -7.6% (inactive).

On to `CC(=O)N1CCCc2cc(S(=O)(=O)NC(C(=O)NCc3ccc(C)cc3)C(C)C)ccc21` (stereo not given), for which the inhibition is 9.01% (inactive).

For the compound `Cc1ccc(C(=O)Cn2cncn2)cc1`, the inhibition is 9.3% (inactive).

Turning to `CCCCn1c(O)c(/C=C2\C=Nc3ccccc32)c(=O)[nH]c1=O`, the inhibition is 12.7% (inactive).

Turning to `Cn1c(O)c(/C=C2/C=CC=N2)c(=O)[nH]c1=O`, the inhibition was 17.3% (inactive).
